# An excerpt weighted towards active compounds, which were near 12% of everything screened.
# WT yeast gro inh: growth inhibition of WT yeast, mitochondrial fusion screen; 190,000 compounds, 2.1% hits; inhibition, % at 10 µM; AID 1362; mitochondrial fusion phenotypic screen, WT strain; in the data active = inhibition above about 58%; tested in S. cerevisiae
# Lmaj promast: inhibitors of Leishmania major promastigote growth; 200,000 compounds, 9% hits; inhibition, % at 10 µM; Leishmania major promastigotes, resazurin fluorescence viability; in the data active = inhibition above about 50%;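 also: promastigotes grown with compound for 44 hours at 28 °C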
# Insulin prom up: MIN6 insulin promoter up-regulation | MIN6 insulin promoter-GFP reporter, high-content imaging; stronger effect = higher value | z-score at 5 µM | 190,000 compounds, 0.3% hits;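 active = z-score above 3 at 5 µM with at least 500 cells counted in the well; inconclusive = wells under 500 cells, flagged as cytotoxic or low count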
# Cl transport mod: modulates chloride dependent transport by human KCC2. Q9H2X9. KCC2 cells, thallium flux FluoZin-2 fluorescence. B-score of Tl+ flux slope (higher = more flux/activation; lower = inhibition) at 10 µM. 190,000 compounds, 2.2% hits. AID 1456;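 active = thallium flux slope and its plate-corrected score both differing from the plate sample mean at a set confidence after two filtering rounds, in either direction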;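 also: slope of fluorescence scaled to starting intensity during 10 to 20 s after thallium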
# INS promoter inh: TRM-6 insulin promoter activity inhibition. TRM-6 cells (human fetal islet line), insulin promoter-eGFP reporter, imaging; reporter expression induced with tamoxifen. inhibition, % at 2 µM. 130,000 compounds, 0.9% hits;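 active = inhibition above the mean plus 3 SD, with well images judged a real hit on visual review, cut at about 60% in these data, passing the limit was not always enough; inconclusive = inhibition over the cutoff but images rejected on review; inactive = inhibition not above the cutoff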
# ROMK mod: modulates human ROMK potassium channel activity; 130,000 compounds, 2% hits; Tet-inducible ROMK, thallium flux fluorescence; actives lie on both sides; B-score at 10 µM; P48048;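 active = signal ratio slope over the read window, or its plate-corrected B-score, at least 3 SD from the plate mean, either direction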;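 also: B-score of the F/F0 ratio slope over 7 to 12 s after thallium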
# Target sequence (P48048 whole entry, looked up): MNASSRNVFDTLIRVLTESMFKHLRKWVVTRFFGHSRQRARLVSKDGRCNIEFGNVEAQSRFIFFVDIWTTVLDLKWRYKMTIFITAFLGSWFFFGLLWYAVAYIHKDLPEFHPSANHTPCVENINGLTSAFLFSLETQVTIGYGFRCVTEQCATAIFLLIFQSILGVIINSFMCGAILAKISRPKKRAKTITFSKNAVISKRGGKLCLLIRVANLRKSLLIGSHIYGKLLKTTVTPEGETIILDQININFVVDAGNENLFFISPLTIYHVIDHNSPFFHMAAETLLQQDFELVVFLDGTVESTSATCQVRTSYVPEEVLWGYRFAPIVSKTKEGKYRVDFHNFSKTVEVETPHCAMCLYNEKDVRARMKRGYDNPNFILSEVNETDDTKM
# Numbers without * were called inactive; i = inactive; ? = inconclusive; / = not tested or not shown.
SMILES,WT yeast gro inh,Lmaj promast,Insulin prom up,Cl transport mod,INS promoter inh,ROMK mod
COc1ccc(C)cc1S(=O)(=O)N1CCC(C(=O)N2CCN(C)CC2)CC1,10,18,0.28,0.75,21,/
CCOc1ccc(NC(=O)c2csc3c2CCCC3)cc1,11,-6,0.44,0.92,22,-0.011
c1cc(C2OCCN2CC2COC3(CCCC3)O2)ccn1 (stereo not given),5,-4,0.62,-0.24,26,/
Cc1cccc(C)c1NC(=O)COC(=O)c1ccc2[nH]c3c(c2c1)CCCC3,-1,6,/,0.85,-45,-0.44
Cc1cccc(NC(=O)CSc2nnc(-c3ccco3)c(-c3ccco3)n2)c1,3,68*,-0.09,-1.8,/,-1.5
COc1cccc(C2=NOC(C(=O)Nc3cc(C)on3)C2)c1OC (stereo not given),/,/,/,1.6,/,/
Cc1[nH]c2ccc(F)cc2c1CCN(Cc1ccncc1)C(=S)Nc1cccc(F)c1,-5,99*,-0.18,1.6,-138,0.98
CCN(CC)CCCn1c(=S)[nH]c2cc(Cl)ccc2c1=O,-7,25,-0.3,/,11,-0.49
CCOc1ccccc1NC(=O)CSc1nnc(-c2ccccc2Cl)n1Cc1ccco1,-4,51*,-0.78,-2.2,-18,-1.9
CC(NC(=S)NC1CCCCC1)C(c1cccs1)N1CCOCC1 (stereo not given),/,/,0.13,0.15,/,-0.19
CCC(C)(C)n1nnnc1CN(Cc1ccc(Cl)cc1)Cc1ccco1,17,56*,-1.4,-0.038,/,-0.71
O=C(N/N=C/c1cccc(O)c1)c1ccc(COc2cccc3cccnc23)cc1,-1,-2,-0.01,0.055,/,0
Cc1ccccc1NC(=O)N1CCN(C/C=C/c2ccccc2)CC1,-4,3,-0.16,-0.11,58,-0.0052
OCc1ccccc1N=c1ssnc1Cl,3,-1,0.07,/,36,-0.21
CCCCCc1nc2sc3c(c2c(=O)n1NC(=O)c1ccc([N+](=O)[O-])cc1)CC(C)(C)OC3,80*,-4,0.06,-0.037,11,0.00043
COc1ccccc1CN1CCN(Cc2nc(Cc3ccccc3)no2)CC1,11,-2,-0.18,0.098,/,-0.1
COC(=O)CNC(=O)C(C)NC(=O)OCc1ccccc1 (stereo not given),12,-4,/,/,/,/
COC(=O)Nc1sc(C(=O)N(C)C)c(C)c1C(=O)OC,32,-5,0.01,0.42,-5,/
CCCC(=Nc1ccccc1OC)C1=C(O)CC(c2ccccc2)CC1=O (stereo not given),-11,99*,0.42,-3.7,33,0.51
O=c1c2cc(Br)ccc2nc(-c2cccc(C(F)(F)F)c2)n1O,9,8,-0.47,24*,/,3.7*
NC(=O)c1ccc2c(c1)OCCO2,-1,-6,/,-3.2*,37,0.025
O=C(c1cc(=O)[nH]c2ccccc12)N1CCN(c2cccc(C(F)(F)F)c2)CC1,-28,-3,0.63,-0.38,/,-0.011
CCn1c(CSc2nc3ccccc3s2)nc2ccccc21,63*,14,0.58,-4.2,-61,-1.6
CN(c1cccc(NC(=O)CN(c2cccc(Cl)c2)S(=O)(=O)c2ccc(Cl)cc2)c1)S(C)(=O)=O,-5,72*,0.04,0.087,29,1.6
CN(C)c1nc2ccccc2c(N)c1-c1ccccc1,11,96*,-0.74,/,25,/
SMILES,WT yeast gro inh,Lmaj promast,Insulin prom up,Cl transport mod,INS promoter inh,ROMK mod
CC12CC(c3ccccc3O1)C(/C(N)=N/NC(=O)c1ccc(F)cc1)C(=O)N2 (stereo not given),5,-3,-0.28,0.62,/,/
CC(C)Cn1cc(C(=O)NCCCN2CCCC2=O)c2c3ccccc3n(C)c2c1=O,6,4,-0.71,-0.61,-23,0.76
O=C(c1cccs1)N1CCN(Cc2ccccc2[N+](=O)[O-])CC1,-5,76*,0.29,-0.08,21,/
Cc1ccccc1N=C(NOCc1ccccc1)c1nonc1N,32,19,/,-0.2,-6,/
Cc1ccc2c(CC(=O)Nc3c(C)n(C)n(-c4ccccc4)c3=O)coc2c1,13,-5,/,/,-50,-0.79
OCC(CO)(CO)N=Cc1c(O)ccc2ccccc12,16,97*,-0.17,/,29,0.23
CC(NC(=O)COC(=O)CCc1nc2ccccc2c(=O)[nH]1)c1ccccc1 (stereo not given),4,-7,-0.36,-0.83,17,-0.088
COc1ccc(OCCC(=O)NCC23CC4CC(CC(C4)C2)C3)cc1,6,97*,0.12,0.84,/,0.33
CCc1ccc(NS(=O)(=O)c2ccc(OC)c(C)c2)cc1,59*,0,/,-1.7,/,1
O=C(Nc1ccc2snnc2c1)Nc1cccc2ccccc12,89*,100*,0.26,/,-7,-0.025
O=C(COc1ccccc1)OC(C(=O)c1ccccc1)c1ccccc1 (stereo not given),5,-5,0.23,0.87,/,/
O=c1oc2ccc(Cl)cc2nc1/C=C(\O)c1ccco1,/,/,-0.23,-1,/,0.41
COCCNC(=O)/C(C#N)=C/c1ccc(O)c([N+](=O)[O-])c1,3,3,1.5,-0.4,/,0.88
CCN1CCN(C(=O)C2CCN(Cc3nc(-c4cccc(Cl)c4)oc3C)CC2)CC1,2,66*,1.3,1.2,/,/
CCC(C)C(NC(=O)C(C)NC(=O)CNC(=O)CNC(=O)OCc1ccccc1)C(=O)OC (stereo not given),5,-6,-0.18,-0.53,-343,0.034
CCCCCC1CC(CC(=O)Nc2nncs2)C(=O)O1 (stereo not given),3,-2,0.47,-0.65,-38,-0.11
COc1ccc(Nc2nnc(-c3ccc(C)cc3)c3ccccc23)cc1C(=O)N1CCCCC1,-4,66*,-0.6,-2.2,-58,0.23
Cc1ccc(C(C)C)c(Oc2nnnn2-c2ccccc2)c1,66*,11,-0.63,-0.019,-143,/
COc1ccc(NC(=S)N(CCc2c(C)[nH]c3ccc(C)cc23)Cc2cccs2)cc1,66*,54*,-0.68,-1.2,5,-1.5
CCCCOc1ccc(-c2cc(C(=O)NNC(=S)NCC)c3ccccc3n2)cc1,53,9,-0.75,3.9,11,0.084
C=CCn1c(C)cc(C(=O)CSc2nc3ccccc3c(=O)[nH]2)c1C,3,17,1.1,0.55,-4,/
COc1ccc(CCn2c(=O)[nH]c3cc(C(=O)NCCc4ccccc4)ccc3c2=O)cc1OC,5,-5,-0.42,/,-19,/
CCN(c1ccccc1)S(=O)(=O)c1cc(C(=O)Oc2ccc3c(C)cc(=O)oc3c2)ccc1C,-1,67*,-0.23,0.18,-3,-0.69
CCOCCCNC(=S)Nc1ccc2nc(N3CCCC3)cc(C)c2c1,6,100*,0.67,-0.043,-23,-0.8
O=C(OCc1ccc(C(=O)c2ccccc2)cc1)c1cccc(-c2nnc(-c3ccccc3)o2)c1,2,9,0.02,0.39,51,/
CCOC(=O)c1oc2ccc(S(=O)(=O)n3nc(-c4cc(OC)c(OC)c(OC)c4)cc3N)cc2c1C,-3,64*,-1.5,-1.2,-57,/
CNC(=O)COc1ccc(C=O)cc1OC,4,60*,0.37,2.3,16,1.5

# Assay outcomes (PubChem BioAssay)
